# TRPV1 potentiator: HTS Assay for Compounds that Act as Potentiators of the Vanilloid Receptor 1; AID 540277, 2011; potentiation, % at 8.33 µM; 0.02% of 320,000 active; TRPV1-expressing cells, Fluo-8 calcium influx, capsaicin EC20 potentiation; Transient receptor potential cation channel subfamily V member 1 (Homo sapiens), Q8NER1; in the data active = potentiation above about 80%; inconclusive = between about 30% and that limit; note: 0% is about no effect
# Target sequence (Q8NER1 whole entry, looked up): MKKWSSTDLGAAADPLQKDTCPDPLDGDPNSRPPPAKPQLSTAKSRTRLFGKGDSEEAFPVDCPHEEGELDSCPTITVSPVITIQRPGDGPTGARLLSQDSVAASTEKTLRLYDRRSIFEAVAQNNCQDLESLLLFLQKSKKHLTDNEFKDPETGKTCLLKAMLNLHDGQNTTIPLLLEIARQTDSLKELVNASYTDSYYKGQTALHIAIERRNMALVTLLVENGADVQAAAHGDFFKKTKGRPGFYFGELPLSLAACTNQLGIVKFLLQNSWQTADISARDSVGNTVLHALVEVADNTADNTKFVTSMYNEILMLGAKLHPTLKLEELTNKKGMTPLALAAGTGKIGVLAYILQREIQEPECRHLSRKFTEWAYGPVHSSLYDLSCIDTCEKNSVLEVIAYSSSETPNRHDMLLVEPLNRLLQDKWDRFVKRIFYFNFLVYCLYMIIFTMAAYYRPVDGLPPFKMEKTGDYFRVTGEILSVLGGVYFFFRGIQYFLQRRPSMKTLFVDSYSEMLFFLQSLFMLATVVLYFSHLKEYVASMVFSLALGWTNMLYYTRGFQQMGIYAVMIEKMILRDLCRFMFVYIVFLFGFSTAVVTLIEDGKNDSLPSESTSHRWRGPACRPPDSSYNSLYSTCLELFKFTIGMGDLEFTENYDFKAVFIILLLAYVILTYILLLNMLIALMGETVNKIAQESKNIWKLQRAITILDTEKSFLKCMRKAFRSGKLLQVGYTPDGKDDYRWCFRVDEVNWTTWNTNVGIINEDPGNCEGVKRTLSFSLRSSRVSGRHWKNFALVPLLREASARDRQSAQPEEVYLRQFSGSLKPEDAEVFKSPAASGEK
#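 Fluo-8 calcium influx in TRPV1-expressing cells, kinetic read (ex 480/em 520 nm). Compound added and read 3 min for agonist activity, followed by capsaicin at EC20 final and 2 min further read for enhancement.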
# RORgamma inh: qHTS for inhibitors of ROR gamma transcriptional activity; Nuclear receptor ROR-gamma (Mus musculus), P51450; Drosophila S2 Gal4-RORgamma UAS-luciferase reporter, 20 h; Potency, µM (highest dose often 53.6 µM), inactives show at the highest dose activity change, negative = inhibition, usual class: inhibitors; 5.4% of 310,000 active; AID 2551, 2010; note: potency is the fitted concentration of half-maximal effect; % is set by controls: 0 for no effect and ±100 for the full control effect; nearly all actives have a fitted effect of over 60% in size
#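 Drosophila S2 cells stably expressing Gal4-DBD/mouse RORγ fusion under metallothionein promoter plus UAS-luciferase; compound 1 h, then 700 uM CuSO4 induction for 20 h at ambient temperature; inhibition read as reduced luminescence.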
# TRPV1 agonist: HTS Assay for Compounds that Act as Agonists of the Vanilloid Receptor 1; Transient receptor potential cation channel subfamily V member 1 (Homo sapiens), Q8NER1; TRPV1-expressing cells, Fluo-8 calcium influx, agonist mode; activation, % at 8.33 µM; 0.19% of 320,000 active; in the data active = activation above about 80%; inconclusive = between about 30% and that limit; note: 0% is about no effect
#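 Fluo-8 calcium influx in TRPV1-expressing cells, kinetic read (ex 480/em 520 nm). Compound added and read 3 min for agonist activity, followed by capsaicin at EC20 final and 2 min further read for enhancement.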
# Gal4-VP16 FLuc: VP16 counterscreen qHTS for inhibitors of ROR gamma transcriptional activity. AID 2546, 2010. Drosophila S2 Gal4-VP16 UAS-luciferase, luminescence, 20 h. Potency, µM (doses to about 53.6 µM), inactives show at the highest dose activity, negative = inhibition, actives largely listed as inhibitors. 3.5% of 310,000 active;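 note: Gal4-VP16 expression switched on by copper sulfate through the metallothionein promoter; potency is the fitted concentration of half-maximal effect; % is set by controls: 0 for no effect and ±100 for the full control effect; nearly all actives have a fitted effect of over 50% in size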
# uPA generation: qHTS for Inhibitors of Cell Surface uPA Generation | cell surface uPA generation assay, qHTS | AID 540303, 2011 | 0.31% of 330,000 active | Potency, µM (doses to about 38.3 µM), without a hit: at the top dose activity change, negative = inhibition, usual class: inhibitors; active = well fitted inhibition curve with a large enough effect; inconclusive = small, poorly fitted or top-dose-only effect; inactive = no such curve, though single readings can be large or run the other way; tested in mouse RAW 264.7 cells; note: potency is the fitted concentration of half-maximal effect; % is set by controls: 0 for no effect and ±100 for the full control effect; nearly all actives have a fitted effect of over 55% in size
# * hit, by the source's call; ? = inconclusive; . = not tested or not shown; [ ] = remark or other dose. The list is not random: actives were taken first. Their share in the collection is about 5.8%. Unless noted, calls come from the whole dose curve; as a rule, active = well fitted curve in the direction sought with a large enough effect; inconclusive = small, poorly fitted or top-dose-only effect, or another doubt; inactive = no such curve, though single readings can be large; an effect the other way counts as inactive or inconclusive.
SMILES,TRPV1 potentiator,RORgamma inh,TRPV1 agonist,Gal4-VP16 FLuc,uPA generation
O=c1[nH]c(NNC(=S)NC2CCCCC2)nc2c1C1(CCCC1)Cc1ccccc1-2,?,2.8µM*,0,25µM*,-1%
Cc1c(C(=O)Nc2nccs2)sc2nc(-c3cccs3)cc(C(F)(F)F)c12,-1,0.79µM*,2,3.2µM*,.
CCOC(=O)N1CCN(S(=O)(=O)c2ccc(C(=O)NNc3nc4c(C)cc(C)cc4s3)cc2)CC1,23,14µM*,-1,20µM*,?
CN(Cc1ccco1)c1ncnc2ccc(-c3ccccc3C#N)cc12,.,-5%,.,0%,.
S=c1[nH]nc(-c2ccc(Cl)cc2)n1/N=C/c1cccs1,4,3.5µM*,15,-20%,3%
Cc1cccnc1NC(=O)c1sc2ccccc2c1Cl,-1,8.9µM*,16,8.9µM*,-8%
COc1ccc2c(c1)CC/C2=N\OC(=O)c1ccccc1C,-9,4µM*,17,?,3%
CN(Cc1ccccc1)S(=O)(=O)c1ccc2[nH]c(=O)ccc2c1,-4,-28%,14,11%,1%
O=C(Nc1nc2ccccc2s1)c1ccccc1,-10,10µM*,?,?,?
COc1ccc2nc(C)cc(N/N=C/c3ccc(F)cc3)c2c1,8,4µM*,6,5µM*,-2%
Cc1ccc(OCC(=O)OCC(=O)Nc2ccc3c(c2)OCO3)cc1C,.,.,.,.,1%
Cc1ccccc1NS(=O)(=O)c1nnc(NC(=O)c2ccccc2C)s1,5,5%,-3,-1%,8%
CC(=O)Oc1cc2c(c(C)c1OC(C)=O)CC=C1[C@]3(C)CC[C@]4(C)CC[C@@](C)(C(=O)O)CC4[C@]3(C)CC[C@]12C (stereo partly drawn),.,?,.,11µM*,.
Cc1cccc(C(=O)Oc2ccc(/C=N/O)cc2)c1,-8,5.6µM*,21,2µM*,-5%
CCOC(=O)Cc1csc(N/N=C\c2cccc(Br)c2)n1,-2,10µM*,-1,?,1%
CCn1cc(C(=O)O)c(=O)c2cc(F)c(N3CCN(C(=S)NC(=O)c4cc(OC)cc(OC)c4)CC3)cc21,-9,2.5µM*,1,6.3µM*,0%
O=C(c1ccco1)N1CCN(C/C=C/c2ccccc2)CC1,-2,17%,-1,-4%,5%
O=C/C(=C\Nc1ccccn1)c1nc2cc(Cl)ccc2o1,-2,5.6µM*,3,10µM*,1%
S=C(Nc1ccccc1Cl)N(CCCN1CCOCC1)Cc1ccccn1,-26,-32%,-7,4%[10 µM],-2%
NS(=O)(=O)c1ccc(CCNC(=O)CSCc2ccccc2)cc1,-2,-14%,0,-4%,7%
COc1cc(OC)cc(C(=O)NC2=NCCS2)c1,1,-7%,1,3%,-7%
COc1ccc(NC(=S)Nc2ncccc2C)c(OC)c1,19,3.2µM*,2,10µM*,-8%
Cc1ccc2c(c1)nnn2C1CCN(S(=O)(=O)c2ccc(C(=O)O)cc2)CC1,7,19%,-2,7%,2%
COCCCNC(=O)CCn1c(=O)c2ccccc2n(CC(=O)NCCc2ccc(OC)c(OC)c2)c1=O,2,0%,-2,-1%,1%
COc1cccc(OCCCn2cc(/C=C3/C(=N)N4C=C(C)SC4=NC3=O)c3ccccc32)c1,-8,2.2µM*,13,1.4µM*,0%
SMILES,TRPV1 potentiator,RORgamma inh,TRPV1 agonist,Gal4-VP16 FLuc,uPA generation
C#CCCCO/N=C1/[C@H]2O[C@@H]2[C@@H](O)[C@H]2[C@H]1CCn1c(=O)n(C)c(=O)n12,.,3%[10 µM],.,5%[10 µM],.
COc1ccc(C(=O)Nc2nnc(C3=COCCO3)o2)cc1,-3,2.2µM*,5,2µM*,1%
CC(C)N(Cc1ccccc1)C(=S)NCc1ccccc1,-6,?,15,-4%,5%
N#C/C(=C\c1ccc(O)c(O)c1)C(=O)N1CCCC1,2,?,1,-16%,?
N#CCCS(=O)(=O)c1nnnn1-c1ccccc1,16,2.8µM*,11,4.5µM*,.
COc1cccc(CNc2cnc3ccccc3c2)c1O,5,?,9,10µM*,0%
Cc1cccc(C)c1NC(=S)NNc1ncc(C(F)(F)F)cc1Cl,-4,7.9µM*,4,?,-3%
COc1cccc(/C=N\NC(=O)c2ccc(Cn3cc(Br)c([N+](=O)[O-])n3)o2)c1O,-12,3%,19,0.28µM*,-14%
COc1cccc(C2CC(=O)Nc3cc(OC)c(OC)cc32)c1 (stereo not drawn),8,?,0,5%,1%
O=C(N/N=C/c1ccc(-c2ccccc2[N+](=O)[O-])o1)[C@H]1C[C@@H]1c1ccccc1,0,?,7,11µM*,-3%
CS(=O)(=O)NNC(=O)c1cc2cc3ccccc3nc2s1,0,-11%,-4,-21%,1%
CCN(CC(=O)NCc1cccs1)S(=O)(=O)c1cccc(Br)c1,-10,.,14,.,25%
COc1cc([N+](=O)[O-])cc2sc(NC(C)=O)nc12,2,10%,1,0%,10µM*
Cc1ccc(/C=N/NC(=O)c2ccc(Cn3cc([N+](=O)[O-])cn3)o2)cc1,-2,3%,9,-7%,-1%
COCCCC1CCN(C(=O)C2CCC(=O)N(Cc3ccccc3F)C2)CC1 (stereo not drawn),7,6%,-2,-7%,0%
COCCNC(=O)CN(C(=O)c1ccc(N2CCCC2)nc1)c1ccc(Cl)cc1,22,17%,-1,6%,4%
O=C(c1ccncc1)N1CCC[C@@]2(CCN(c3cccc(-c4ccccc4)c3)C2)C1,.,11%,.,-11%,.
Cc1cc(C(=O)CN2C(=O)C3CC=CCC3C2=O)c(C)n1-c1ccccc1 (stereo not drawn),-27,?,27,13µM*,-12%
O=C(Nc1ccccc1)c1cc2ccccc2o1,-8,?,?,-26%,-5%
O=S(=O)(NC(=S)NC1CCCCC1)c1ccccc1,8,4.5µM*,1,?,0%
Cc1ccc(S(=O)(=O)N2CCN(c3ccccc3)CC2)cc1C(N)=O,4,8%,-4,0%,4%
CC1CCC2C(=O)OC(Cc3ccccc3)CN2C1c1ccc(Br)cc1 (stereo not drawn),.,5%[10 µM],.,7%[10 µM],.
O=C(COC(=O)CCc1ccccc1)Nc1cc(S(=O)(=O)N2CCOCC2)ccc1N1CCCC1,4,15%,0,4%,.

# From PubChem
